Here are results for 38 molecules from PubChem BioAssay (NCI).

Compounds without any hit were thinned out: in the full panel of roughly 83,000, 20% have a hit.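 Step 1: grow cells in 96-well plates. Step 2: add test compound at a single concentration. Step 3: incubate 48 h. Step 4: record percent growth.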 Values without a mark were called inactive. Active and inactive are the calls of the source. Rule for the calls: active = growth percent below 10; inactive = the rest.

The first test deals with MDA-MB-435 melanoma. Put plainly: NCI-60 one-dose screen, 48 h (100 = growth as untreated, 0 = no growth, -100 = all killed). To be noted: 10 µM unless noted.
As for `C=C1C(=O)O[C@H]2[C@H]1CC/C(COC(=O)NCCc1ccc(Br)cc1)=C\CC[C@@]1(C)O[C@@H]21`, the growth is 23.9%.

In the case of `COc1ccc(C(=O)/C=C/c2ccc(/C=C/c3cc(OC)c(OC)c(OC)c3)cc2)cc1`, the growth is 41%.

For `COc1ccc(C2CC(=O)Nc3c2c(C)nn3-c2nc3ccccc3[nH]2)cc1OC` (stereo unspecified), the growth is 24.7%.

In the case of `O=C(O)c1ccc(-n2cc(CNc3ccc(C(F)(F)F)cc3)c(-c3ccccc3)n2)cc1`, the growth was 90.8%.

Take `C=C1C(=O)O[C@H]2[C@H]1CC/C(COC(=O)NCCc1cccc(OC)c1)=C\CC[C@@]1(C)O[C@@H]21`: the growth is 39.6%.

As to `Nc1ccc(S(=O)(=O)c2ccc(Cl)cc2)cc1`, the growth is 121%.

Take `C/C(=C\c1csc(C)n1)[C@@H]1C[C@@H]2O[C@]2(C)CCC[C@H](C)[C@H](O)[C@@H](C)C(=O)C(C)(C)[C@@H](O)CC(=O)N1`: the growth was -79.7% (active).

Turning to `CCNC(=O)C1CCCN1C(=O)C(CCCN=C(N)N)NC(=O)C(CC(C)C)NC(=O)C(CC(C)C)NC(=O)C(Cc1ccc(O)cc1)NC(=O)C(CO)NC(=O)C(Cc1c[nH]c2ccccc12)NC(=O)C(Cc1cnc[nH]1)NC(=O)C1CCC(=O)N1` (stereo unspecified), the growth was 105%.

On to `O=C(O)C(=Cc1c2ccccc2cc2ccccc12)C(=O)O`, for which the growth was 109%.

In the case of `CCCCCCCCCCn1cc[n+](C)c1`, the growth is 7.98% (active).

Regarding `Cc1oc2ncnc(Nc3ccccc3)c2c1C(=O)NCCO`, the growth is 102%.

Consider `O=C(Nc1ccc(I)cc1)c1cc([N+](=O)[O-])ccc1O`, for which the growth was 38.5%.

For the molecule `C[C@]12CC[C@@H]3c4cc(O)c(O)cc4CC[C@H]3[C@@H]1CC[C@@H]2O`, the growth was -45% (active).

In the case of `O=C1C2=C(C(=O)c3c(O)ccc(O)c31)N(c1cccnc1)Cc1ccccc1O2`, the growth was -14.2% (active).

Regarding `CCCCCCc1nc2c(c(C)nn2-c2ccccc2)c2c1CCCCC2`, the growth was 116%.

Take `COc1ccc(-c2nc3sccn3c2-c2ccnc(NCCCNS(=O)(=O)c3ccc(C)cc3)n2)cc1`: the growth is 23.4%.

For the molecule `NC(=O)c1cccc(N2Cc3ccccc3OC3=C2C(=O)c2c(O)ccc(O)c2C3=O)c1`, the growth is -27.3% (active).

In the case of `Nc1cccc2c1CN(C1CCC(=O)NC1=O)C2=O` (stereo unspecified), the growth was 101%.

Turning to `COc1ccc2c(c1)C(=O)/C(=C/c1ccc(O)cc1)O2`, the growth was 93.2%.

Regarding `COc1cccc(-c2nc3sccn3c2-c2ccnc(NCCCNS(=O)(=O)c3ccc(F)cc3)n2)c1`, the growth was 25.2%.

Turning to `O=C1NCC(c2cc3ccccc3[nH]c2=O)Nc2ccccc21` (stereo unspecified), the growth was 107%.

As for `COC1=CC(c2ccc[nH]2)=N/C1=C\c1[nH]c(C)c(C(=O)CCCCC(=O)NCc2ccccc2)c1C`, the growth was -20% (active).

As for `COc1ncc(-c2ccc3ncnc(Nc4cccc(Cl)c4)c3c2)cc1NS(=O)(=O)C1CC1`, the growth is 47.9%.

Take `C=C1C(=O)O[C@H]2[C@H]1CC/C(Cn1cc(-c3ccsc3)nn1)=C\CC[C@@]1(C)O[C@@H]21`: the growth is -16% (active).

For the molecule `C=C1C(=O)O[C@H]2[C@H]1CC/C(COC(=O)NCCc1ccc(OC)cc1)=C\CC[C@@]1(C)O[C@@H]21`, the growth was 21.5%.

`CCN(C(=O)c1cc2ccccc2[nH]1)[C@H]1CCC[C@@H](NCc2ccc(OC)cc2)C1`: the growth was 93.1%.

Turning to `COc1ccc(C2NC3=C(CCCC3)C(C#N)(C#N)C2(C#N)C#N)cc1` (stereo unspecified), the growth was 103%.

As for `CCCCCc1c(C)[nH]c(/C=c2\[nH]/c(=C3/C=c4ccccc4=N3)cc2OC)c1C`, the growth is -53.6% (active).

Regarding `Nc1c(C(=O)Nc2cccc(Cl)c2Cl)sc2nc3c(cc12)C(=O)CCC3`, the growth was 20.6%.

`O=C1CCC/C=C\C[C@H]2C=CC(=O)/C2=C/C[C@H](C/C=C\CC(F)(F)F)O1`: the growth is -22.8% (active).

For `COc1ccc(/C=C/C(=O)/C=C/c2cc3ccc(Cl)cc3[nH]c2=O)cc1`, the growth is 81.5%.

`N#Cc1c(NC(=O)c2ccc([N+](=O)[O-])o2)[n+]([O-])c2cc(F)c(F)cc2[n+]1[O-]`: the growth is 109%.

Regarding `CC(CCc1ccccc1)NC(=O)c1n[nH]c(=O)c2ccccc12` (stereo unspecified), the growth was 108%.

For `COc1ccc(/C=C/c2cc(N3CCOCC3)c3cc(F)c(F)cc3n2)cc1OC`, the growth is 51%.

With `CC(C)C[C@H](NC(=O)Cn1ccc(NCc2ccccc2)cc1=O)B(O)O`, the growth was -62.2% (active).

As to `CCNc1nc(N2CC(=O)Nc3cc(OC)ccc32)c2ccccc2n1`, the growth is -25.8% (active).

In the case of `COc1ccc(/C=C/c2nc(N3CCOCC3)c3nc(Cl)c(Cl)cc3n2)cc1OC`, the growth was 99.8%.

With `O=S=Nc1ccc([N+](=O)[O-])cc1`, the growth was 95.5%.

Another test relates to SW-620 colon. Described as above. To be noted: 10 µM unless noted.
`C=C1C(=O)O[C@H]2[C@H]1CC/C(COC(=O)NCCc1ccc(Br)cc1)=C\CC[C@@]1(C)O[C@@H]21`: the growth was -55.6% (active).

For the molecule `COc1ccc(C(=O)/C=C/c2ccc(/C=C/c3cc(OC)c(OC)c(OC)c3)cc2)cc1`, the growth was 39.3%.

For `COc1ccc(C2CC(=O)Nc3c2c(C)nn3-c2nc3ccccc3[nH]2)cc1OC` (stereo unspecified), the growth is 78.3%.

For the molecule `O=C(O)c1ccc(-n2cc(CNc3ccc(C(F)(F)F)cc3)c(-c3ccccc3)n2)cc1`, the growth is 98.2%.

Turning to `C=C1C(=O)O[C@H]2[C@H]1CC/C(COC(=O)NCCc1cccc(OC)c1)=C\CC[C@@]1(C)O[C@@H]21`, the growth is -10.8% (active).

Regarding `Nc1ccc(S(=O)(=O)c2ccc(Cl)cc2)cc1`, the growth is 94.1%.

`C/C(=C\c1csc(C)n1)[C@@H]1C[C@@H]2O[C@]2(C)CCC[C@H](C)[C@H](O)[C@@H](C)C(=O)C(C)(C)[C@@H](O)CC(=O)N1`: the growth was -98.6% (active).

Regarding `CCNC(=O)C1CCCN1C(=O)C(CCCN=C(N)N)NC(=O)C(CC(C)C)NC(=O)C(CC(C)C)NC(=O)C(Cc1ccc(O)cc1)NC(=O)C(CO)NC(=O)C(Cc1c[nH]c2ccccc12)NC(=O)C(Cc1cnc[nH]1)NC(=O)C1CCC(=O)N1` (stereo unspecified), the growth is 89.4%.

Regarding `O=C(O)C(=Cc1c2ccccc2cc2ccccc12)C(=O)O`, the growth was 105%.

Turning to `CCCCCCCCCCn1cc[n+](C)c1`, the growth is 44.1%.

As for `Cc1oc2ncnc(Nc3ccccc3)c2c1C(=O)NCCO`, the growth was 95.1%.

Consider `O=C(Nc1ccc(I)cc1)c1cc([N+](=O)[O-])ccc1O`, for which the growth was 35.2%.

Consider `C[C@]12CC[C@@H]3c4cc(O)c(O)cc4CC[C@H]3[C@@H]1CC[C@@H]2O`, for which the growth was 30.7%.

Turning to `O=C1C2=C(C(=O)c3c(O)ccc(O)c31)N(c1cccnc1)Cc1ccccc1O2`, the growth is -45.9% (active).

As for `CCCCCCc1nc2c(c(C)nn2-c2ccccc2)c2c1CCCCC2`, the growth was 101%.

With `COc1ccc(-c2nc3sccn3c2-c2ccnc(NCCCNS(=O)(=O)c3ccc(C)cc3)n2)cc1`, the growth was 38.6%.

`NC(=O)c1cccc(N2Cc3ccccc3OC3=C2C(=O)c2c(O)ccc(O)c2C3=O)c1`: the growth is -66.6% (active).

In the case of `Nc1cccc2c1CN(C1CCC(=O)NC1=O)C2=O` (stereo unspecified), the growth is 95.6%.

`COc1ccc2c(c1)C(=O)/C(=C/c1ccc(O)cc1)O2`: the growth was 9.11% (active).

For `COc1cccc(-c2nc3sccn3c2-c2ccnc(NCCCNS(=O)(=O)c3ccc(F)cc3)n2)c1`, the growth is 58.4%.

With `O=C1NCC(c2cc3ccccc3[nH]c2=O)Nc2ccccc21` (stereo unspecified), the growth was 102%.

For `COC1=CC(c2ccc[nH]2)=N/C1=C\c1[nH]c(C)c(C(=O)CCCCC(=O)NCc2ccccc2)c1C`, the growth is -96.7% (active).

Consider `COc1ncc(-c2ccc3ncnc(Nc4cccc(Cl)c4)c3c2)cc1NS(=O)(=O)C1CC1`, for which the growth was 51.1%.

Take `C=C1C(=O)O[C@H]2[C@H]1CC/C(Cn1cc(-c3ccsc3)nn1)=C\CC[C@@]1(C)O[C@@H]21`: the growth is -71.3% (active).

As to `C=C1C(=O)O[C@H]2[C@H]1CC/C(COC(=O)NCCc1ccc(OC)cc1)=C\CC[C@@]1(C)O[C@@H]21`, the growth is -65.6% (active).

`CCN(C(=O)c1cc2ccccc2[nH]1)[C@H]1CCC[C@@H](NCc2ccc(OC)cc2)C1`: the growth was 91.2%.

As for `COc1ccc(C2NC3=C(CCCC3)C(C#N)(C#N)C2(C#N)C#N)cc1` (stereo unspecified), the growth is 48.2%.

In the case of `CCCCCc1c(C)[nH]c(/C=c2\[nH]/c(=C3/C=c4ccccc4=N3)cc2OC)c1C`, the growth is -36.1% (active).

For `Nc1c(C(=O)Nc2cccc(Cl)c2Cl)sc2nc3c(cc12)C(=O)CCC3`, the growth was 64%.

In the case of `O=C1CCC/C=C\C[C@H]2C=CC(=O)/C2=C/C[C@H](C/C=C\CC(F)(F)F)O1`, the growth was -15.7% (active).

`COc1ccc(/C=C/C(=O)/C=C/c2cc3ccc(Cl)cc3[nH]c2=O)cc1`: the growth is 66.1%.

As to `N#Cc1c(NC(=O)c2ccc([N+](=O)[O-])o2)[n+]([O-])c2cc(F)c(F)cc2[n+]1[O-]`, the growth is 128%.

`CC(CCc1ccccc1)NC(=O)c1n[nH]c(=O)c2ccccc12` (stereo unspecified): the growth is 100%.

Turning to `COc1ccc(/C=C/c2cc(N3CCOCC3)c3cc(F)c(F)cc3n2)cc1OC`, the growth was 45.8%.

`CC(C)C[C@H](NC(=O)Cn1ccc(NCc2ccccc2)cc1=O)B(O)O`: the growth is 4.73% (active).

With `CCNc1nc(N2CC(=O)Nc3cc(OC)ccc32)c2ccccc2n1`, the growth is 21.5%.

`COc1ccc(/C=C/c2nc(N3CCOCC3)c3nc(Cl)c(Cl)cc3n2)cc1OC`: the growth was 109%.

As for `O=S=Nc1ccc([N+](=O)[O-])cc1`, the growth is 93.4%.
